# Source: PubChem BioAssay (National Center for Advancing Translational Sciences (NCATS))
# In the library only some 4.7% were active in any assay of this set; here they are far more common.
# D1 antagonist: antagonists of human D1 dopamine receptor; HEK293 TREx D1 cells, calcium flux, dopamine EC80; active compounds read low; P21728; hit rate 3.2% among 360,000; AID 504652; activity change, negative = inhibition, % at 10 µM; in the data active = activity change below about -30%; also: % is scaled to controls: 0 for no effect and ±100 for the full control effect
# Target sequence (P21728 whole entry, looked up): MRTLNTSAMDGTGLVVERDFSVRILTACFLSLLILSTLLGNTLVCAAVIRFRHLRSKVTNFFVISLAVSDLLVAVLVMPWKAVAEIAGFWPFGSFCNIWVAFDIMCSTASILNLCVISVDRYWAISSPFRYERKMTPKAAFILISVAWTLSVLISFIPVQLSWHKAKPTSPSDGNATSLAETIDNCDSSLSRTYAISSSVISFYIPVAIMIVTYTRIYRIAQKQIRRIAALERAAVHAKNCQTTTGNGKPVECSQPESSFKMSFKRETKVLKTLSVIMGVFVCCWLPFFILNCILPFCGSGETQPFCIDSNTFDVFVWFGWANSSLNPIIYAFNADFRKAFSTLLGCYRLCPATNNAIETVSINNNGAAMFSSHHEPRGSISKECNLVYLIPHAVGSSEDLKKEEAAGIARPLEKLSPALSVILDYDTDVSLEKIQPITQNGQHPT
#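 Compound effects on dopamine-evoked calcium signalling were measured in tetracycline-induced HEK293 Trex D1 cells. Dopamine at EC80 followed a 180 s compound pre-read, and fluorescence was tracked kinetically for 180 s more.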
# D1 ag: human D1 receptor agonism | P21728 | HEK293 T-REx D1 cells, calcium flux, agonist mode | activation, % at 2 µM | hit rate 1% among 360,000 | AID 504660; also: 0% is about no effect
#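 Inducible HEK293 T-REx D1 cells, force-coupled to calcium signalling, were plated at 4000 cells/well with tetracycline and held overnight at 30 C. After no-wash calcium dye loading, compound-evoked calcium rise over 180 s flagged agonists.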
# TRHR ag: agonists of human TRH receptor | P34981 | AID 493084 | hit rate 0.18% among 360,000 | TRHR cells, calcium flux fluo-8, FDSS agonist mode | activation, % at 2 µM; also: 0% is about no effect
#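 TRHR-expressing cells, plated overnight in medium with 10% serum, were loaded with fluo-8 calcium dye at room temperature. After a 10 s baseline, library compound was pin-added and calcium release was recorded kinetically (ex 480/em 530) as agonist response.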
# D1 PAM: enhances dopamine response at the human D1 receptor; AID 504651; P21728; HEK293 TREx D1 cells, calcium flux, dopamine EC20 potentiation; hit rate 0.036% among 360,000; potentiation, % at 10 µM; in the data active = potentiation above about 30%; also: 0% is about no effect
# TRHR PAM: TRH receptor (human) allosteric enhancement | P34981 | TRHR cells, fluo-8 calcium fluorescence, EC20 TRH enhancement | enhancement, % at 2 µM | hit rate 0.66% among 360,000; in the data active = enhancement above about 30%; also: 0% is about no effect
#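 TRHR-expressing cells loaded with fluo-8 calcium dye were read kinetically (ex 480/em 530) during compound addition, then stimulated with an EC20 of TRH (10 nM final). Enhancement of the Gq-mediated intracellular calcium response was scored.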
# Numbers without * were called inactive; . = not tested or not shown; ! = not active in a repeat. Rule as the data show it, unless noted: active = activation above about 30%; inactive = the rest.
SMILES,D1 antagonist,D1 ag,TRHR ag,D1 PAM,TRHR PAM
COc1ccc(NC(=O)CCOc2ccccc2C)cc1S(=O)(=O)N1CCCCC1,-13.7,5.2,0.4,-5.7,7.2
COc1ccccc1N1CCN(S(=O)(=O)CCNC(=O)C(c2ccccc2)c2ccccc2)CC1,-8.5,1.4,-0.9,-1.4,0.7
COc1ccc(N2CC(NC(=O)c3ccc(S(=O)(=O)N4CCOCC4)cc3)CC2=O)cc1 (stereo not given),.,2.4,0.1,-0.9,-5.6
COC(/C=C/Nc1ccc(Cl)cc1)=C(C#N)C#N,-31.0*,4.2,0.9,-6.7,0.6
Cc1ccc(NC(=O)Cn2nc([N+](=O)[O-])c(Br)c2C)cc1C,-32.5*,9.5,1.2,-5.0,-3.1
C=C(C)COc1ccc(C2NC(=O)c3ccccc3O2)cc1OCC (stereo not given),-49.1*,3.8,-0.2,-12.9,-0.4
NS(=O)(=O)c1cccc(NC(=O)CSc2nnnn2-c2ccccc2)c1,1.2,1.0,0.2,5.5,1.5
CCOCCc1nn2c(=O)cc(COC(=O)c3ccccc3OC)nc2s1,-31.5*,0.4,0.3,-8.7,1.4
COc1ccc(OC)c(/C=C(\C#N)c2nc(-c3ccc(F)cc3)cs2)c1,15.2,41.8*,7.0,-4.8,8.4
CCN(Cc1ccccc1)C(=O)Cn1c(=O)cc(C)c2c(C)nn(-c3cccc(F)c3)c21,7.3,3.6,0.6,-1.4,0.4
c1ccc(COc2ccc(OCCCCN3CCCCC3)cc2)cc1,-35.2*,41.5*,2.7,-4.5,10.0
O=C(NCCSCc1ccc(Cl)cc1Cl)c1ccc(CN2CCOCC2)cc1,-30.6*,13.7,0.3,-2.8,-1.4
CCC1CCCCN1CCCNC(=O)c1ccc2c(c1)N(Cc1cccc(C)c1)C(=O)c1ccccc1S2(=O)=O (stereo not given),4.0,19.4,1.3,-1.3,1.2
COc1ccc(C(=O)c2oc3ccccc3c2NC(=O)COc2c(C)cc(C)cc2C)cc1,3.1,0.4,0.3,1.9,1.8
S=c1[nH]c(-c2ccc(Br)cc2)cn1CCc1ccccc1,-90.3*,3.8,0.4,-6.5,8.6
NC(=O)c1ccc(N2CCC(C(N)=O)CC2)c([N+](=O)[O-])c1,11.7,2.2,0.7,2.2,0.7
CCOc1ccccc1NC(=O)c1ccc2c(Cl)c3c(nc2c1)CCCC3,1.6,-0.4,0.0,5.0,6.9
Cc1ccc(N2C(=O)c3cccc4c(N)ccc(c34)C2=O)c2cccnc12,-67.8*,334.4*,158.0*,7.8,26.4
Cc1nc2cc(-c3ccccc3)nn2c(C)c1CCC(=O)NC(C)c1ccc2c(c1)OCCO2 (stereo not given),-11.4,-1.8,0.2,-5.0,2.4
Cc1ccc(C)c(N=Nc2ccc(O)c3ncccc23)c1,-71.2*,-0.5,-0.2,-8.2,6.6
CN1CCc2c(sc(NC(=O)CSc3ccccc3)c2-c2nc3ccccc3s2)C1,-54.5*,399.6*,115.2*,-1.9,-19.1
CCc1ccc(S(=O)(=O)NCCc2csc(C)n2)s1,-37.3*,0.9,0.3,-0.7,-4.2
Cc1ccccc1Nc1sc(C(=O)c2ccc3c(c2)OCO3)c(N)c1S(=O)(=O)c1ccccc1,0.0,5.6,0.7,1.6,1.0
O=C(Nc1ccc(COc2ccccc2)cc1)Nc1cccc(C(=O)O)c1,-1.5,0.6,-0.2,8.7,0.5
CN(CC(=O)Nc1ccc(OC(F)(F)F)cc1)C(=O)c1ccc(N2CCCC2=O)cc1,-31.9*,10.3,0.3,-6.8,-1.5
SMILES,D1 antagonist,D1 ag,TRHR ag,D1 PAM,TRHR PAM
CCSc1nc(C)c(C(C)=O)cc1C#N,16.9,0.8,-0.1,-4.1,9.2
CCNc1cc(S(=O)(=O)C(F)(F)F)ccc1N,-38.2*,21.9,1.0,-3.0,5.2
Nc1nc(COC(=O)c2ccc3c(c2)OCCO3)nc(Nc2ccccc2)n1,-30.5*,32.6*,0.0,-5.7,2.8
Cc1cc(C)nc(NN2C(=O)/C(=C/c3ccccc3)SC2=S)n1,2.2,3.9,0.4,-0.7,0.5
Cc1ccc(S(=O)(=O)Oc2ccc(/C=C3/C(=N)N4C(=NC3=O)SN=C4S(C)(=O)=O)cc2)cc1,6.9,0.4,-0.5,-7.7,6.1
O=c1oc2c(O)cccc2cc1-c1nc2ccccc2[nH]1,-4.6,408.4*,198.6*,9.1,47.9*
COc1ccc(-c2[nH]ncc2CN2CCCN(c3ccccc3)CC2)c(F)c1,-24.8,7.6,1.0,1.1,-3.5
CC(=O)c1ccc(N2CCN(C(=O)CCc3nnc4n(C)c(=O)c5sccc5n34)CC2)cc1,1.1,0.1,-0.2,0.7,-10.6
O=C(CCn1c(=O)c2cccn2c2ccc(F)cc21)NCc1ccccc1F,-69.3*,-0.7,-0.1,-6.0,18.8
Fc1ccccc1OCCn1c(=S)[nH]c2ccccc21,6.4,2.2,0.0,0.8,37.3*
CC(C)(C)c1ccc(S(=O)(=O)N(CCCN2CCOCC2)Cc2cccs2)cc1,-33.0*,8.9,-0.9,-15.2,0.5
O=C(c1ccc2c(c1)N(Cc1ccccc1F)C(=O)c1ccccc1S2=O)N1CCCCC1 (stereo not given),9.5,0.9,0.0,1.6,15.8
COc1ccc(N(CC(=O)Nc2ccc(C)c(F)c2)S(=O)(=O)c2c(C)noc2C)cc1,-9.2,7.4,0.8,-2.6,-4.6
CCN(CC)C(=O)c1c(-c2ccccc2)oc2ccc(O)cc12,-30.8*,0.7,0.5,-2.6,4.5
CCOc1ccccc1NC(=O)c1c(C)cc(C)nc1SCC(=O)c1cccc(OC)c1,6.4,1.6,-0.3,1.1,-5.6
Oc1cc2c(cc1O)[C@@H](c1ccccc1)CNCC2,-90.7*,5.2,-0.6,-6.0,-6.6
Cc1ccc(Sc2cc(C)nc(-c3ccccn3)n2)cc1,3.6,4.2,-0.2,-0.6,32.3*
Cc1ccc(OCC(=O)Nc2ccc3c(c2)CCC3)c([N+](=O)[O-])n1,1.4,1.3,1.7,-6.8,-1.9
CC(=O)c1c(C)[nH]c(C(=O)NC(C)c2ccccc2)c1C (stereo not given),-32.9*,3.2,-0.3,-6.5,-3.9
O=C(c1ccc2c(c1)OCO2)N(c1ccccc1)C1C=CS(=O)(=O)C1 (stereo not given),-39.6*,2.7,0.1,1.5,-4.3
CCN(CC)c1ccc(/C=C(\C#N)C(=O)NCc2ccco2)cc1,-12.3,47.9*,27.2,-8.1,2.7
CCNCc1cc(OCC)c(OCC(=O)NCCc2ccccc2)cc1Cl,-39.9*,32.8*,-0.2,-8.0,4.0
Fc1ccc(CSc2ncnc3scc(-c4ccccc4)c23)cc1,-12.9,35.1*,1.8,-7.3,0.2
CCN(Cc1ccccc1)S(=O)(=O)c1ccc(C(=O)N(CCCN(C)C)c2nc3cc4c(cc3s2)OCCO4)cc1,-41.5*,3.4,0.7,-3.8,6.3
